Each structure is given as a SMILES string. Structures can show the parent of a compound that is named as a salt. ± gives the standard deviation of the averaged measurements.

One assay deals with E. coli TESEC Mtb DapB. Nature of the assay: growth (OD600 after 10 h); higher = more growth (less inhibition). To be noted: arabinose induction (level): High; compound 0.1 mM; raw OD600 reference: median of DMSO wells […], cell-free background 0.041. As for the experimental part:
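TESEC E. coli strains in which the native enzyme is deleted and replaced by arabinose-inducible Mtb Asd, DapB, CysH or TrpD, each grown in its selective medium. Strains were screened against the Prestwick library at 0.1 mM and 1% DMSO in 384-well format at low and high arabinose induction. Growth is read as OD600 after 10 h in triplicate.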
`O=C(O)c1cccnc1` [Niacin] showed a growth of 0.211 ± 0.016.
In turn, `COC(=O)Nc1nc2ccc(SC(C)C)cc2[nH]1` [Methiazole] yielded a growth of 0.204 ± 0.019.
As for `NC(=O)c1ccc[n+]([C@@H]2O[C@H](COP(=O)([O-])OP(=O)(O)OC[C@H]3O[C@@H](n4cnc5c(N)ncnc54)[C@H](O)[C@@H]3O)[C@@H](O)[C@H]2O)c1` [Nadide], the growth worked out at 0.21 ± 0.0067.
`CN(C)C(=O)C(CCN1CCC(O)(c2ccc(Cl)cc2)CC1)(c1ccccc1)c1ccccc1` [Loperamide hydrochloride] displayed a growth of 0.0489 ± 0.00058.
For `N#Cc1cc(NC(=O)C(=O)O)c(Cl)c(NC(=O)C(=O)O)c1` [Lodoxamide], the growth came to 0.222 ± 0.018.
In turn, `OC(CCN1CCCCC1)(c1ccccc1)C1CCCCC1` (stereo not given) [Trihexyphenidyl-D,L Hydrochloride] came in with a growth of 0.179 ± 0.016.
As to `CCN(CC)CCOC(=O)C(c1ccccc1)C1CCCCC1` (stereo not given) [Drofenine hydrochloride], the growth stood at 0.156 ± 0.0038.
On the same count and under the same terms, in the case of `COC(=O)C1=C(C)NC(C)=C(C(=O)OC)C1c1ccccc1[N+](=O)[O-]` [Nifedipine] it was 0.155 ± 0.018.
The same measure, in the same setting: in the case of `Cc1cccc(Nc2ccccc2C(=O)O)c1C` [Mefenamic acid] it was 0.203 ± 0.027; in that of `CC(=O)/N=c1/sc(S(N)(=O)=O)nn1C` [Methazolamide], 0.207 ± 0.013.
`CCOC(=O)O[C@]1(C(=O)COC(=O)CC)CC[C@H]2[C@@H]3CCC4=CC(=O)C=C[C@]4(C)[C@H]3[C@@H](O)C[C@@]21C` [Prednicarbate] returned a growth of 0.193 ± 0.008.
As to `N[C@H]1CONC1=O` [(S)-(-)-Cycloserine], the growth was found to be 0.211 ± 0.015.
`Cc1cc(C2CCCCC2)n(O)c(=O)c1` [Ciclopirox ethanolamine] came in with a growth of 0.0626 ± 0.011.
With `COc1cc(C(=O)NC2CCCNC2)cc(OC)c1OC` (stereo not given) [Troxipide], the growth is 0.19 ± 0.012.
For `CC(C)(C)CC(C)(C)c1ccc(OCCOCC[N+](C)(C)Cc2ccccc2)cc1` [Benzethonium chloride], the growth came out at 0.0485 ± 0.0028.
On the same count and under the same terms, the same measure for `CN(Cc1cc(Br)cc(Br)c1N)C1CCCCC1` [Bromhexine hydrochloride]: 0.04827 ± 0.00047; for `CN1CCN2c3ccccc3Cc3ccccc3C2C1` (stereo not given) [Mianserine hydrochloride]: 0.189 ± 0.0025; for `CCN(CC)CCNC(C(=O)OCCC(C)C)c1ccccc1` (stereo not given) [Camylofine chlorhydrate]: 0.153 ± 0.013.
As for `O=c1[nH]c(=O)n([C@H]2C[C@H](O)[C@@H](CO)O2)cc1C(F)(F)F` [Trifluridine], the growth stood at 0.164 ± 0.006.
Consider `CC(C)(Oc1ccc(C2CC2(Cl)Cl)cc1)C(=O)O` (stereo not given) [Ciprofibrate], for which the growth came out at 0.203 ± 0.018.

The same assay, now with this note: arabinose induction (level): Low; compound 0.1 mM; raw OD600 reference: median of DMSO wells 0.227, cell-free background 0.041.
`O=C(O)c1cccnc1` [Niacin] yielded a growth of 0.238 ± 0.0084.
Molecule `COC(=O)Nc1nc2ccc(SC(C)C)cc2[nH]1` [Methiazole] displayed a growth of 0.235 ± 0.035.
`NC(=O)c1ccc[n+]([C@@H]2O[C@H](COP(=O)([O-])OP(=O)(O)OC[C@H]3O[C@@H](n4cnc5c(N)ncnc54)[C@H](O)[C@@H]3O)[C@@H](O)[C@H]2O)c1` [Nadide] came in with a growth of 0.216 ± 0.02.
`CN(C)C(=O)C(CCN1CCC(O)(c2ccc(Cl)cc2)CC1)(c1ccccc1)c1ccccc1` [Loperamide hydrochloride] showed a growth of 0.0571 ± 0.017.
On to `N#Cc1cc(NC(=O)C(=O)O)c(Cl)c(NC(=O)C(=O)O)c1` [Lodoxamide], for which the growth was 0.235 ± 0.03.
For `OC(CCN1CCCCC1)(c1ccccc1)C1CCCCC1` (stereo not given) [Trihexyphenidyl-D,L Hydrochloride], the growth is 0.22 ± 0.018.
`CCN(CC)CCOC(=O)C(c1ccccc1)C1CCCCC1` (stereo not given) [Drofenine hydrochloride] gave a growth of 0.179 ± 0.014.
On the same count and under the same terms, in the case of `COC(=O)C1=C(C)NC(C)=C(C(=O)OC)C1c1ccccc1[N+](=O)[O-]` [Nifedipine] it was 0.216 ± 0.069.
On the same count and under the same terms, the same measure for `Cc1cccc(Nc2ccccc2C(=O)O)c1C` [Mefenamic acid]: 0.208 ± 0.028.
In the case of `CC(=O)/N=c1/sc(S(N)(=O)=O)nn1C` [Methazolamide], the growth was 0.228 ± 0.01.
`CCOC(=O)O[C@]1(C(=O)COC(=O)CC)CC[C@H]2[C@@H]3CCC4=CC(=O)C=C[C@]4(C)[C@H]3[C@@H](O)C[C@@]21C` [Prednicarbate] yielded a growth of 0.237 ± 0.026.
As to `N[C@H]1CONC1=O` [(S)-(-)-Cycloserine], the growth was determined as 0.276 ± 0.051.
Consider `Cc1cc(C2CCCCC2)n(O)c(=O)c1` [Ciclopirox ethanolamine], for which the growth came out at 0.05427 ± 0.00029.
Turning to `COc1cc(C(=O)NC2CCCNC2)cc(OC)c1OC` (stereo not given) [Troxipide], the growth stood at 0.216 ± 0.0046.
`CC(C)(C)CC(C)(C)c1ccc(OCCOCC[N+](C)(C)Cc2ccccc2)cc1` [Benzethonium chloride]: the growth turned out to be 0.0496 ± 0.0014.
`CN(Cc1cc(Br)cc(Br)c1N)C1CCCCC1` [Bromhexine hydrochloride] returned a growth of 0.0644 ± 0.0038.
Molecule `CN1CCN2c3ccccc3Cc3ccccc3C2C1` (stereo not given) [Mianserine hydrochloride] showed a growth of 0.243 ± 0.03.
With `CCN(CC)CCNC(C(=O)OCCC(C)C)c1ccccc1` (stereo not given) [Camylofine chlorhydrate], the growth is 0.171 ± 0.016.
Consider `O=c1[nH]c(=O)n([C@H]2C[C@H](O)[C@@H](CO)O2)cc1C(F)(F)F` [Trifluridine], for which the growth was 0.174 ± 0.0024.
Take `CC(C)(Oc1ccc(C2CC2(Cl)Cl)cc1)C(=O)O` (stereo not given) [Ciprofibrate]: the growth was 0.207 ± 0.012.

Source of the values: the supplement of paper PMC9262897, “Low-cost anti-mycobacterial drug discovery using engineered E. coli” (Nature Communications, 2022).
